Measurements published in the supplement of paper PMC5407854, “Inhibitor of ppGalNAc-T3-mediated O-glycosylation blocks cancer cell invasiveness and lowers FGF23 levels” (eLife, 2017).
Over roughly 1,700 compounds, “T2 sensor activation Q score (MG/GFP ratio z-score vs DMSO controls)” has its median near 0.3; the highest 2% begin near 1.9. This excerpt belongs to a sample that is enriched for the highest values.

Test system: ppGalNAc-T2 sensor
Experiment: T2 sensor activation Q score (MG/GFP ratio z-score vs DMSO controls) (SD units); higher = more sensor activation (inhibition of ppGalNAc-T2 glycosylation)
Conditions: HEK293 sensor cells; 10 µM; 6 h
Experimental: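 Cells were treated with compound at 10 uM for 6 h, then MG/GFP ratio was read by flow cytometry (10,000 cells per well, duplicate wells). Q = (R - R_neg)/SD_neg relative to DMSO vehicle controls; the signal rises when the glycosyltransferase is inhibited.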

| SMILES | T2 sensor activation Q score |
| --- | --- |
| OCC1CN1C1CCCCC1 (stereo not given) | 2.1 |
| CC12CCC3C(CC=C4CC(O)CCC43C)C1C/C(=C\N1CCCC1)C2=O (stereo not given) | 0.15 |
| O=C1N(c2nncs2)CCN1[N+](=O)[O-] | 1.2 |
| COc1cc2c(cc1O)C[C@H]1c3c(cc(O)c(OC)c3-2)CCN1C | 0.75 |
| NN=C1C(Cl)=C(Cl)C(Cl)=C1Cl | -0.35 |
| O=C1CCC2(O)[C@@H]3Cc4ccc(O)c5c4[C@]2(CCN3Cc2ccoc2)C1O5 (stereo not given in full) | 0.3 |
| CCC(C)c1cnc(CC(C)C)c(=O)n1O (stereo not given) | -0.75 |
| CN1CCN(c2nc(N)c(Br)c(Cl)n2)CC1 | 0.8 |
| c1cc(C2N3CCCN2CC3)ccn1 (stereo not given) | -0.3 |
| CCC(N)Cc1c[nH]c2ccccc12 (stereo not given) | 1.2 |
| CC1CC(C)OP(=O)(OCCC#N)O1 (stereo not given) | 0.35 |
| CN1CCN(c2ccc([N+](=O)[O-])c3no[n+]([O-])c23)CC1 | 0.1 |
| C=CCN1CCC23c4c5ccc(O)c4OC2C(=O)CCC3(O)C1C5 (stereo not given) | 2.2 |
| Cc1ccccc1-n1c(C=Cc2ccccn2)nc2ccccc2c1=O | -1 |
| O=P(Oc1ccccc1)(Oc1ccccc1)c1ccccc1 | -3.1 |
| CN1CCC(c2c[nH]c3ccccc23)C1 (stereo not given) | 0.5 |
| Cn1cnc([N+](=O)[O-])c1Sc1n[nH]c(N)n1 | 1.8 |
| CC12CCC3c4ccc(OC(=O)N(CCCl)CCCl)cc4CCC3C1CCC2O (stereo not given) | -0.35 |

| SMILES | T2 sensor activation Q score |
| --- | --- |
| CC(C)CC(NC=O)C(=O)O.COc1cc2c(cc1OC)C13CCN4CC5=CCOC6CC(=O)N2C1C6C5CC43 (stereo not given) | 1.3 |
| Cc1ncc([N+](=O)[O-])n1CCOC(N)=O | -0.85 |
| C=Cc1cc(OC)c2c(c1)c(=O)oc1c2cc(OC)c2c(O)ccc(C3OC(C)C(O)C(C)(O)C3O)c21 (stereo not given) | -0.15 |
| COC[C@H]1OC(=O)c2coc3c2[C@@]1(C)C1=C(C3=O)[C@@H]2CCC(=O)[C@@]2(C)C[C@H]1OC(C)=O | 2.1 |
| COc1ccc(CCNC2(C#N)CCCCC2)cc1OC | -0.65 |
| Cc1c(C(=O)c2ccccc2)c2ccccc2n1C | 1.75 |
| CCCC(=O)N(C)C1=Nc2ccc(Cl)cc2C(c2ccccc2)=[N+]([O-])C1 | 0 |
| Cc1c(CCN)ccc2c1[nH]c1ccccc12 | 0.7 |
| COc1ccc2c(c1O)[C@]13CCN(C)[C@H](C2)[C@@H]1CCC(=O)C3 | -0.1 |
| O=C1C[C@@H]2OCC=C3C[N+]4([O-])CC[C@]56c7ccccc7N1[C@H]5[C@H]2[C@H]3C[C@@H]64 (stereo not given in full) | 1.95 |
| CC12CCC3C(CCC4Cc5[nH]c6ccccc6c5CC43C)C1CCC2O (stereo not given) | 0.65 |
| NCCCNCCSP(=O)(O)O | -0.45 |
| O=C1N[C@H]2[C@H](O)[C@H](O)[C@@H](O)[C@H](O)[C@@H]2c2cc3c(c(O)c21)OCO3 | 2.6 |
| COc1ccc2c(c1)C13CCN(C)C(C2)C1CCC1(C3)OCCO1 (stereo not given) | 2 |
| Cn1cnc([N+](=O)[O-])c1N=C(N)N | 2.2 |
| O=C1/C(=C\c2ccccc2)C2OCC=C3CN4CCC56c7ccccc7N1C5C2C3CC46 (stereo not given) | 0.15 |
| CC(Cc1ccccc1)NC(N)=O (stereo not given) | 1.8 |
